From PubChem BioAssay
The source made the active and inactive calls.

Key:
[1] = system: Plasmodium falciparum Sir2 (PF13_0152, Sir2A); assay: pfSir2 binders on small-molecule microarrays, primary screen, biochemical, small-molecule microarray, 635 nm fluorescence (AID 1098); conditions: small-molecule microarray binding, fluorescence 635 nm; higher = more signal;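 also: score merges spot fluorescence intensity with its signal-to-noise ratio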
[2] = small-molecule microarray binders of probe aDKK1, primary screen, biochemical, biotinylated probe, 635/667 nm fluorescence (AID 1099); conditions: higher = more signal;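 also: score merges 667nm spot fluorescence with signal to noise across triplicate slides; reference of the scale not given here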
[3] = small-molecule microarray binders of probe aCHRDL2, primary screen, biochemical, biotinylated probe, 635/667 nm fluorescence (AID 1100); conditions: higher = more signal
[4] = splicing luciferase reporter signal modulators, primary screen, spliceosome inhibition project, cell-based, HEK293, splice +/- reporter (AID 1101); conditions: luminescence, 24 h, higher = more signal, called active from +8 up or from −8 down;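 also: HEK293 cells carrying a splicing-competent luciferase reporter gene; test concentration not given here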
[5] = molecular target: Fibroblast growth factor 10 (Homo sapiens) (UniProt O15520); assay: FGF10 binders on small-molecule microarrays, primary screen, biochemical, small-molecule microarray, 635 nm fluorescence (AID 1102); conditions: FGF10 binding, fluorescence 635 nm, higher = more signal
[6] = system: glycogen synthase kinase-3 (GSK3A per assay name; protocol says GSK3B); assay: GSK3 binders on small-molecule microarrays, primary screen, biochemical, small-molecule microarray, 635 nm fluorescence, GSK3A (AID 1103); conditions: small-molecule microarray binding, fluorescence 635 nm; higher = more signal; also: the record names both GSK3A and GSK3B
[7] = molecular target: Epidermal growth factor receptor (Homo sapiens) (UniProt P00533); assay: EGFR binders on small-molecule microarrays, primary screen, biochemical, small-molecule microarray, 635 nm fluorescence (AID 1104); conditions: EGFR binding, higher = more signal;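 also: score merges 667 nm emission intensity with spot signal to noise over triplicate slides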
[8] = molecular target: Follistatin-related protein 3 (Homo sapiens) (UniProt O95633); assay: FSTL3 binders on small-molecule microarrays, primary screen, biochemical, small-molecule microarray, 635 nm fluorescence (AID 1105); conditions: FSTL3 binding, higher = more signal;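 also: score merges emission near 667 nm and signal to noise per printed spot across three slides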
[9] = molecular target: Dickkopf-related protein 1 (Homo sapiens) (UniProt O94907); assay: DKK1 binders on small-molecule microarrays, primary screen, biochemical, small-molecule microarray, 635 nm fluorescence scan (AID 1106); conditions: DKK1 binding, higher = more signal;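 also: score merges emission near 667 nm with signal to noise over three replicate slides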
[10] = system: Inhibin beta A chain (activin A); assay: INHBA (activin A) binders on microarrays, primary screen, biochemical, small-molecule microarray, 635 nm fluorescence scan (AID 1107); conditions: small-molecule microarray binding, higher = more signal;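 also: mouse activin A protein probed at 4.33 µg/mL on printed slides; score merges bound-protein fluorescence near 667 nm with spot signal-to-noise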

Chain of Follistatin-related protein 3 (Homo sapiens) (O95633 whole entry, looked up): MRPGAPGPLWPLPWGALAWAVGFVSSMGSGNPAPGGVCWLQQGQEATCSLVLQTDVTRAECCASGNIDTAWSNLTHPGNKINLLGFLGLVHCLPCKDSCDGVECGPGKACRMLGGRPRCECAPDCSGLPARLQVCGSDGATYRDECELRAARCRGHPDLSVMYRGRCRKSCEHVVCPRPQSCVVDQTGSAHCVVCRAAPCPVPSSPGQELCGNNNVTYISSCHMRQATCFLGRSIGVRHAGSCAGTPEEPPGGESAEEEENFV
Chain of Fibroblast growth factor 10 (Homo sapiens) (O15520 whole entry, looked up): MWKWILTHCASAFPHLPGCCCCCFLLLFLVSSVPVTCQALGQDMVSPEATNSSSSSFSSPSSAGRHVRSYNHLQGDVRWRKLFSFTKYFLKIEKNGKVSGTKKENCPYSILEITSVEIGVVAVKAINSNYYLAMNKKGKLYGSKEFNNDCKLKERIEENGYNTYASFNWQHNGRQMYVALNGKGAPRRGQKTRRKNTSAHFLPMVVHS
Chain of Epidermal growth factor receptor (Homo sapiens) (P00533 whole entry, looked up): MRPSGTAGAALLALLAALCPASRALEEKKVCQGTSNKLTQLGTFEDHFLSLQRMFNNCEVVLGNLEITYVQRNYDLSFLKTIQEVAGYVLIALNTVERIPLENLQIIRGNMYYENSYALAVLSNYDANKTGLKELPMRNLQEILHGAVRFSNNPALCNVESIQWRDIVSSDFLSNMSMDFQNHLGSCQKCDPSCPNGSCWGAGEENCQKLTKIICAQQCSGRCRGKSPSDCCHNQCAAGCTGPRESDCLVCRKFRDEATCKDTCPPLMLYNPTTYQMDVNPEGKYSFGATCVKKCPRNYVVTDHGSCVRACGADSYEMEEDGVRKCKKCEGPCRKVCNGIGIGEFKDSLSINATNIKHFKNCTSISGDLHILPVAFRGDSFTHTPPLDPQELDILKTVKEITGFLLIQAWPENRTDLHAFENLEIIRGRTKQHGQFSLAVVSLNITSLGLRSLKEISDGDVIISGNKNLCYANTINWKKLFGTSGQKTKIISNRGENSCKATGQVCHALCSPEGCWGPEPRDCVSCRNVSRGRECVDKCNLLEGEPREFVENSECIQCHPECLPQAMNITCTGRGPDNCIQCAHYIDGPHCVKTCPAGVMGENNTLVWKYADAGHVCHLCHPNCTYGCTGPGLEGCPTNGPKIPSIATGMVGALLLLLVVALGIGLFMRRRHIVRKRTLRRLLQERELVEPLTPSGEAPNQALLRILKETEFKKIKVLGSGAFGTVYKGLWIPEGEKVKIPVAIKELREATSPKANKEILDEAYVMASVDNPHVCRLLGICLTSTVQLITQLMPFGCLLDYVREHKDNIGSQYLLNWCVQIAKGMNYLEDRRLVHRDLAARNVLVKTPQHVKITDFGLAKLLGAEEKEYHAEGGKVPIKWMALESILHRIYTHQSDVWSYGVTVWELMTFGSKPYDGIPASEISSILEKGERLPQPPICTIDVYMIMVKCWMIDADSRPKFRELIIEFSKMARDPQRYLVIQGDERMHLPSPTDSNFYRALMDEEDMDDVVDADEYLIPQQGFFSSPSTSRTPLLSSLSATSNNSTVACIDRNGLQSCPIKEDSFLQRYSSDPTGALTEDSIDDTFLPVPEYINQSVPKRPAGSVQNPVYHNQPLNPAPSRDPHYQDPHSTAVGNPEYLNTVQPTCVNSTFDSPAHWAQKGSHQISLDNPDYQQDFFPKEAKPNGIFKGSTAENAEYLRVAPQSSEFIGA
Chain of Dickkopf-related protein 1 (Homo sapiens) (O94907 whole entry, looked up): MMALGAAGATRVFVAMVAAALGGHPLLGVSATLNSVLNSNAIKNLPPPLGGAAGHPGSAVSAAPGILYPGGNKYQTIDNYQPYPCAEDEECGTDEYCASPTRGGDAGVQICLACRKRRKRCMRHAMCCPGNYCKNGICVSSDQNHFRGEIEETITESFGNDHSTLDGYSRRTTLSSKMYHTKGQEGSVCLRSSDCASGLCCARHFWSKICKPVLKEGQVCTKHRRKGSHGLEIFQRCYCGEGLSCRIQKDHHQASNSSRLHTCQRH

SMILES | composite z-score [1] | composite z-score [2] | composite z-score [3] | z-score [4] | composite z-score [5] | composite z-score [6] | composite z-score [7] | composite z-score [8] | composite z-score [9] | composite z-score [10]
CC(c1ccccc1)C(O)C1C=CC2C(=O)NC(=O)C2N1Nc1ccccn1 (stereo not given) | 0.459 | 0.0178 | 0.585 | 1.63 (inactive) | 0.831 | 0.767 | 0.532 | 1.01 | 0.481 | 1.41
CCCCC=C[C@@H](NC(=O)c1cccs1)c1ccccc1 | -0.15 | -0.0451 | 0.359 | -3.77 (inactive) | 0.44 | 0.476 | -0.273 | -0.171 | 0.13 | 0.764
COCCOC(=O)N1C(=O)[C@@]2(c3ccccc31)[C@H](C(=O)NC[C@H](O)c1ccccc1)[C@H]1C(=O)O[C@H](c3ccccc3)[C@H](c3ccccc3)N1[C@@H]2c1ccc(OCCO)cc1 | 1.38 | 0.0185 | -0.131 | -1.81 (inactive) | 1.08 | 1.27 | 1.13 | 1.51 | 1.01 | 0.955
Cc1ccc(S[C@]2(C(=O)NCc3ccccc3)CC(=O)N(Cc3ccccc3Cl)[C@@H]2c2ccc(CO)cc2I)cc1 | 0.49 | 0.302 | 1.13 | -1.6 (inactive) | -0.761 | -0.528 | -1.17 | -0.689 | -1.22 | 0.962
CCOC(=O)C1=CCC(C(C)(C)C)N(S(=O)(=O)c2ccc(C)cc2)C1 (stereo not given) | 0.939 | 0.368 | 0.108 | -0.0514 (inactive) | 1.48 | 0.347 | 1.15 | 1.43 | 1.44 | 0.136
COCCOC(=O)N1C(=O)[C@@]2(c3cc(C#CCNC(N)=O)ccc31)[C@H](C(=O)N1CCN(c3ncccn3)CC1)[C@H]1C(=O)O[C@H](c3ccccc3)[C@H](c3ccccc3)N1[C@@H]2c1ccccc1OCCO | 1.2 | 0.265 | 0.714 | -0.619 (inactive) | 1.13 | 0.0685 | 0.736 | 1.24 | 1.7 | 1.02
CC(C)c1ccc(NN2C(C(O)c3ccc(N(C)C)cc3)C=CC3C(=O)N(c4ccccc4)C(=O)C32)cc1 (stereo not given) | 1.24 | 0.64 | 0.947 | -0.132 (inactive) | 0.782 | 0.267 | 0.0151 | 1.25 | 0.469 | 0.898
COc1ccc([Si](C)(C)[C@@H]2[C@@H](CC(=O)N(CCO)Cc3ccccc3)O[C@]3(C(=O)N(C)c4ccccc43)[C@H]2C)cc1 | 1.24 | 0.909 | 0.0207 | 0.841 (inactive) | 1.05 | 1.16 | 0.749 | 1.39 | 1.32 | 1.16
O=c1cccc(CCc2ccccc2)o1 | 0.931 | -0.232 | -0.44 | 0.722 (inactive) | 0.228 | 0.599 | -0.834 | 0.153 | 0.193 | 0.532
C=CCOC(=O)[C@@H]1[C@H]2C(=O)O[C@H](c3ccccc3)[C@H](c3ccccc3)N2[C@H](c2ccc(OCCOC(=O)[C@@H]3C[C@@H]4C(=O)NCC(=O)N4[C@@H]3c3cccc(OCCO)c3)cc2)[C@@]12C(=O)Nc1ccc(I)cc12 | 1.05 | 0.0651 | -0.162 | -0.798 (inactive) | 1.29 | 1.16 | 1.12 | 1.1 | 0.866 | 0.884
CC(C)NC(=O)[C@@]1(Cc2ccccc2I)c2ccccc2C(=O)N(Cc2ccccc2)[C@H]1c1ccc(CO)cc1 | 1.45 | 0.461 | 0.715 | -0.227 (inactive) | 0.954 | 1.28 | 0.136 | 1.09 | 0.0622 | 0.315
COc1cc(CO)ccc1OC(C)=O | 0.144 | -0.082 | -0.526 | -0.749 (inactive) | 0.171 | 0.536 | 0.558 | 0.516 | 0.668 | 0.167
CC(C)N1C(=O)C[C@@](C(=O)NCc2ccccc2)(c2ccc([N+](=O)[O-])cc2)[C@H]1c1ccc(CO)cc1 | 0.142 | -0.0752 | 0.934 | 0.0798 (inactive) | 0.484 | 0.321 | -0.786 | -0.17 | -0.0781 | 0.0614
COC(=O)[C@@]1(Cc2ccc(OC)cc2)[C@H]2c3cc(C(=O)N4CCCC4)n(CCc4c[nH]c5cc(F)ccc45)c3C[C@H]2CN1C(=O)c1ccccc1 | 1.31 | 0.185 | 1.19 | -0.332 (inactive) | 0.875 | 1.09 | 0.0022 | 0.988 | -0.0303 | 0.831
COC(=O)[C@@]1(Cc2ccc(F)cc2)[C@H]2c3cc(C(=O)N(C)C)n(CCc4ccccn4)c3C[C@H]2CN1C(=O)c1ccccc1 | 0.219 | 0.849 | 0.312 | -3.62 (inactive) | 0.355 | 1.36 | 0.472 | 0.869 | 0.41 | 0.403
C=CCC(OC(C)=O)[C@@H]1[C@@H](N(Cc2ccc(-c3ccccc3)cc2)C(=O)Cc2ccc(OC)cc2)c2cc(OCCCO)ccc2N1C(=O)c1ccc2ccccc2n1 (stereo not given in full) | -0.245 | -0.106 | 0.027 | -1.33 (inactive) | -0.19 | -0.494 | 0.24 | -0.0321 | 0.37 | 1.48
